Screens from PubChem.
This is a sample that favours compounds with a hit; in the whole collection about 12% have one here.
HP1b chromo inh = blocks HP1-beta chromodomain binding to methylated histone tails | P83916 | AlphaScreen HP1-beta / biotin-H3K9me3 peptide binding | Potency, µM (doses to about 114 µM), actives largely listed as inhibitors | actives 0.56% (n = 390,000); further: nearly all actives have a fitted effect of over 70% in size
Target sequence (P83916 whole entry, looked up): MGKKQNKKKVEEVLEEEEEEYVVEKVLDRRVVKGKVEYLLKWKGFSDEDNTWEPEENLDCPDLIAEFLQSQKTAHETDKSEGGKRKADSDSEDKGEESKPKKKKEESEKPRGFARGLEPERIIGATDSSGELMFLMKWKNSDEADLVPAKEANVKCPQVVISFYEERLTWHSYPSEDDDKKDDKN
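HP1-beta protein (50 nM final) preincubated 30 min at room temperature with biotinylated H3(1-18)K9me3 peptide (50 nM) in PBS pH 7.4, 0.01% Tween-20, then compound added for 30 min. AlphaScreen streptavidin donor/nickel chelate acceptor beads (10 ug/mL final), 30 min dark, luminescence read.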
BAZ2B inh = BAZ2B (human) inhibition | Potency, µM (top dose mostly 114 µM), hits mostly inhibitors | AlphaScreen BAZ2B-H3K14Ac peptide displacement | Q9UIF8 | actives 4.4% (n = 360,000) | AID 504333; further: nearly all actives have a fitted effect of over 60% in size
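AlphaScreen displacement: compounds (up to 110uM) incubated 30 min at room temperature with a preformed 50 nM BAZ2B/50 nM biotinylated H3K14Ac peptide complex in PBS pH 7.4 with Tween-20. Donor and acceptor beads at 10 ug/mL final added, 20 min light-protected before reading.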
JMJD2A Tudor inh = blocks the human JMJD2A Tudor domain | O75164 | actives 4.4% (n = 390,000) | Potency, µM (top dose mostly 114 µM), actives largely listed as inhibitors | AID 504339 | AlphaScreen JMJD2A-Tudor / H3K4me3 peptide binding; further: nearly all actives have a fitted effect of over 50% in size
Sfp inh = Sfp phosphopantetheinyl transferase inhibition. Q9F4F7. Biochemical Sfp PPTase activity, qHTS. Potency, µM, actives largely listed as inhibitors. actives 3.5% (n = 310,000). AID 1490;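 further: the enzyme is Sfp with the accession as filed and its product quenches rhodamine fluorescence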
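Fluorescence-quenching assay: 15 nM Sfp-PPTase preincubated 15 min at room temperature with compound, then 5 uM rhodamine-CoA and 12.5 uM BHQ-2-labelled YbbR peptide added. Fluorescence (ex 525/em 598 nm) read at start and after 30 min; difference gives rate.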
G9a inh = blocks human histone lysine methyltransferase G9a. G9a H3K9 monomethylation, AlphaScreen, 2 h. Potency, µM (top dose mostly 102 µM), most hits filed as inhibitors. actives 8.8% (n = 350,000). AID 504332; further: nearly all actives have a fitted effect of over 75% in size
Target sequence (Q96KQ7 913-1193 limits assumed): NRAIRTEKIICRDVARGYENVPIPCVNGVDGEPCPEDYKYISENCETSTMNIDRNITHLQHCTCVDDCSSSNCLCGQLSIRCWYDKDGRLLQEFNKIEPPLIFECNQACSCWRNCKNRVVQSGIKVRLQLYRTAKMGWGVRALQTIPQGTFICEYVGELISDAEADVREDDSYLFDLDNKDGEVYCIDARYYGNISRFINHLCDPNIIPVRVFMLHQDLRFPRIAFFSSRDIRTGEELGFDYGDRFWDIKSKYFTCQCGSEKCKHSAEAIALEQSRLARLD
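AlphaScreen read-out: biotin-H3K9 peptide (500 nM) methylation by 20 nM enzyme with 20 uM SAM, 2 h at room temperature after 15 min compound preincubation; anti-monomethyl H3K9 antibody plus donor/acceptor beads, 10 min dark.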
Large screens that a line does not name were inactive; ! = not active in a repeat. The call rests on the fitted dose curve; in most records, active means well fitted curve in the direction sought with a large enough effect; inconclusive means small, poorly fitted or top-dose-only effect, or another doubt; inactive means no such curve, though single readings can be large; an effect the other way counts as inactive or inconclusive.

CC(=O)N1CCN(c2ccccc2NC(=O)COc2cc(C)cc(C)c2)CC1	JMJD2A Tudor inh 50µM
COc1ccc(CN(Cc2ccncc2)C(=O)CCC(=O)O)cc1	none
O=C(NCCN1CCOCC1)c1ccc2c(c1)N(Cc1ccccc1)CCS2	JMJD2A Tudor inh inconclusive, G9a inh 50µM
Cc1ccc2oc(=O)c3cc(C(=O)NCCCN4CC(C)CC(C)C4)sc3c2c1 (configuration not stated)	none
COc1ccc(/C=N/Nc2cc(C)nc3ccccc23)cc1	BAZ2B inh inconclusive, Sfp inh 28µM (no result: G9a inh)
CC(C)CNc1nc(Oc2ccc(=O)n(-c3ccccc3)n2)nc(N2CCOCC2)n1	none
Cc1ccc(-c2cnn(-c3ccccc3)c2N)cc1	none
CC(C)CCNC(=O)c1cc(-c2ccc(Br)s2)nc2ccccc12	none (no result: Sfp inh)
CN1CCSc2ccc(C(=O)NCc3ccccc3)cc21	BAZ2B inh inconclusive, G9a inh 40µM
C=CCn1c(SCC(=O)NC2CCCC2)nc2scc(-c3ccco3)c2c1=O	BAZ2B inh inconclusive, Sfp inh 10µM, G9a inh inconclusive
Cn1c(=O)[nH]c(=O)c2c1nc(N1CCN(c3cccc(Cl)c3)CC1)n2CCCc1ccccc1	G9a inh 17.8µM (no result: HP1b chromo inh, JMJD2A Tudor inh)
COc1ccc(Nc2ccc([N+](=O)[O-])cc2[N+](=O)[O-])cc1	HP1b chromo inh inconclusive, BAZ2B inh 25µM, JMJD2A Tudor inh 50µM, G9a inh 13µM
COC(=O)CCC(=O)OC1(C)C(=O)C2=CN(Cc3ccccc3)C(c3ccc(OC)cc3)=CC2=C(Br)C1=O (configuration not stated)	HP1b chromo inh inconclusive, JMJD2A Tudor inh inconclusive (no result: BAZ2B inh, G9a inh)
CC1Nc2ncnc(N3CCN(c4ccccn4)CC3)c2N(Cc2ccccc2)C1=O (configuration not stated)	none (no result: Sfp inh)
O=C1CCC(C(=O)N2CCc3c(Cl)cccc3C2)CN1CCCN1CCOCC1 (configuration not stated)	G9a inh 40µM
COc1cc(OC)c(NC(=O)Cc2ccc(OC)c(S(=O)(=O)N3CCOCC3)c2)cc1Cl	none
O=C(O)CSc1ccnc2cc(Cl)ccc12	Sfp inh 56.2µM, G9a inh 56.2µM
Cc1cc(=O)[nH]c(SCC(=O)Nc2ccc(Br)cc2)c1C#N	none
COc1ccc(C(=O)Nc2sc3c(c2C#N)CCN(C(C)=O)C3)cc1	G9a inh 50µM (no result: BAZ2B inh)
O=C(CSc1nccn1C1CCCC1)Nc1cccc(F)c1	BAZ2B inh 79µM (no result: Sfp inh)
CN1C(=O)S/C(=C/c2cccn2-c2cccc(C(=O)O)c2)C1=O	BAZ2B inh inconclusive
CCN(CC)c1nc2c3c(nc4c(c3c1C#N)CC(=O)N4c1ccc(Cl)cc1)NC(C)=N2	Sfp inh inconclusive, G9a inh 35µM
O=C(Nc1ccc(N2CCCCCC2)cc1)c1ccc[nH]1	HP1b chromo inh inconclusive, BAZ2B inh 45µM, JMJD2A Tudor inh 50µM (no result: Sfp inh)
Cc1cnc2c(C(=O)O)cnn2c1	HP1b chromo inh inconclusive, BAZ2B inh inconclusive, JMJD2A Tudor inh inconclusive, G9a inh 56µM
Cc1c(NC(=O)CSc2ncccn2)c(=O)n(-c2ccccc2)n1C	G9a inh inconclusive
O=c1[nH]sc2ccccc12	BAZ2B inh 50.1µM, JMJD2A Tudor inh 31.6µM, Sfp inh 5.01µM, G9a inh 1.78µM
COc1cc(SC)ccc1C(=O)NC1CCCCC1	G9a inh 1.1µM
N#CC1=C(c2ccc(-c3ccccc3)cc2)COC1=O	G9a inh 11.2µM
CCn1c2ccccc2c2cc(NC(=O)c3coc(=O)c(Br)c3)ccc21	G9a inh 7.1µM (no result: HP1b chromo inh, JMJD2A Tudor inh)
O=C(NCCCn1ccnc1)c1cc(C2CC2)on1	none
COc1cc(COc2ccc3c(C)c(CCC(=O)O)c(=O)oc3c2)cc(OC)c1OC	none
C=CC[C@@H](CC(=O)N(CCO)Cc1ccccc1)C(=O)N[C@H](COC(=O)[C@@H](CC=C)CC(=O)OC(C)(C)C)Cc1ccccc1	none (no result: BAZ2B inh, Sfp inh, G9a inh)
Cc1ccccc1OCCC(=O)N1CCN(S(=O)(=O)c2ccc(Cl)cc2)CC1	G9a inh 45µM (no result: Sfp inh)
CC(=O)Nc1ccc(S(=O)(=O)NC(C)C(=O)NC(C)c2ccccc2)cc1 (configuration not stated)	G9a inh inconclusive
O=C1CN(S(=O)(=O)c2cccc(Cl)c2Cl)c2ccccc2N1	G9a inh 50.1µM
CCn1c(SCC(=O)Nc2ccc(N(C)C)cc2)nnc1-c1ccco1	G9a inh 39.8µM
Cc1c(NC(=O)CSc2n[nH]c(=O)n2-c2ccccc2)c(=O)n(-c2ccccc2)n1C	HP1b chromo inh inconclusive, JMJD2A Tudor inh 22µM
CN(C)c1ccc(/C=N/n2c(-c3ccccc3Br)n[nH]c2=S)cc1	BAZ2B inh inconclusive, JMJD2A Tudor inh 14µM, Sfp inh 56µM, G9a inh 0.71µM
CCCCCCCCS(=O)c1sc2nc(C)cc(C)c2c1N (configuration not stated)	Sfp inh 45µM, G9a inh inconclusive
O=C1C=C(N2CCOCC2)c2ccccc2C1=O	G9a inh inconclusive
CCC(=O)NNc1ncnc2ccccc12	none
Cc1ccc2c(c1)c1c(n2CC(O)CNC(C)(C)C)CCCC1 (configuration not stated)	BAZ2B inh 45µM, JMJD2A Tudor inh 45µM, G9a inh 50µM
Cc1ccc(NC(=O)Cn2nnc(C(=O)NCc3ccc4c(c3)OCO4)c2N)cc1	none
O=C(c1cc2ccccc2oc1=O)N(Cc1ccccc1)C1CCS(=O)(=O)C1 (configuration not stated)	none
CCOC(=O)C1=C(C)N=c2s/c(=C\c3cc(OC)c(OC)c(OC)c3)c(=O)n2C1/C=C/c1ccccc1 (configuration not stated)	none
O=c1c(N2CCN(c3ccc(F)cc3)CC2)csc2ccc(F)cc12	none (no result: Sfp inh)
CNC(=O)NC(=S)NC(=O)c1ccccc1Cl	none
Cc1nc2c(C(=O)NCc3ccccc3Cl)c[nH]n2c(=O)c1Cl	G9a inh 15.8µM
COc1ccc(C(C2C(=O)CC(C)(C)CC2=O)C2C(=O)CC(C)(C)CC2=O)cc1COCC(F)(F)F	Sfp inh inconclusive, G9a inh inconclusive
COc1ccc(CCNC(=O)COC(=O)c2cccn2C)cc1	none (no result: BAZ2B inh, Sfp inh, G9a inh)
CCN1C(=O)/C(=C\c2ccc(-c3ccc([N+](=O)[O-])cc3OC)o2)SC1=Nc1cccc(C(=O)O)c1	HP1b chromo inh 28µM, BAZ2B inh 50µM, JMJD2A Tudor inh 56µM, Sfp inh 25µM, G9a inh 11µM
Cn1c(CN2CCCC2)c(C#N)c2ccccc21	G9a inh inconclusive
O=C(NN=C1CCCCC1)c1ccccc1OCc1ccc(F)cc1	none
O=c1sc(Nc2ccccc2)nc2ccccc12	none
Cc1onc(-c2ccccc2Cl)c1C(=O)NC1CCCCCC1	none
CC[C@H](C)/C=C/C1=CC2=C(Cl)C(=O)[C@@]3(C)OC(=O)C(C(=O)[C@H](C)[C@@H](C)O)=C3C2=CO1	HP1b chromo inh inconclusive, JMJD2A Tudor inh 56.2µM (no result: BAZ2B inh, Sfp inh, G9a inh)
O=C(O)CCc1ccc(-c2ccc(Cl)cc2)n1Cc1ccco1	BAZ2B inh 50µM, JMJD2A Tudor inh inconclusive, G9a inh inconclusive
COC1CCCCC1NS(=O)(=O)c1ccccc1 (configuration not stated)	none
COc1cccc(CN2CCN(Cc3nc(-c4cccs4)oc3C)CC2CCO)c1 (configuration not stated)	none (no result: G9a inh)
